The test system of assay [1] is Wnt5a (protein binding on small-molecule microarray). The assay is described as follows: Wnt5a binders on small-molecule microarray, primary screen, biophysical, 635/667 nm fluorescence (AID 1142).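 Note: fluorescence read at 667 nm with signal to noise per printed feature.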 Particulars: 635 nm fluorescence, higher = more signal.
The nature of assay [2]: cell viability in Huh7 cells, primary screen, cytotoxicity control for HCV replication inhibitor project, CellTiter-Glo luminescence, basal, 48 h (AID 1143).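 Note: Huh7 hepatoma cells carrying a hepatitis C replication reporter with no stimulus; test concentration not given here.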 As to conditions: Huh7 HCV replicon, higher = more signal, called active from +8 up or from −8 down. (In ATP-based viability assays light output follows the ATP content of the culture.)
A short description of assay [3]: P. aeruginosa biofilm formation inhibitors, primary screen, PAO1 strain, BacTiter-Glo luminescence, LB-PBS (AID 1144). As to conditions: 12 h, higher = more signal.
The nature of assay [4]: CREB reporter modulators without forskolin, primary screen, cell-based, PC12, CRE-LacZ reporter, unstimulated (AID 1145). As to conditions: no forskolin, luminescence, 4.5 h, higher = more signal, called active from +8 up or from −8 down.
Assay [5] can be described thus: CREB reporter modulators under forskolin, primary screen, cell-based, PC12, CRE-LacZ reporter, forskolin-stimulated (AID 1146).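 Note: PC12 cells with 6xCRE LacZ reporter stimulated by forskolin 10 µM; beta-galactosidase reporter signal reflecting CREB driven transcription.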 As to conditions: luminescence, 4.5 h, higher = more signal, called active from +8 up or from −8 down.
In assay [6] the target is Streptavidin (Streptomyces avidinii) (UniProt P22629). The assay is described as follows: streptavidin binders on small-molecule microarray, primary screen, artefact control for SMM compound annotation, biophysical, 635/667 nm fluorescence (AID 1147).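 Note: signal reflects streptavidin binding to arrayed compounds as a control protein.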 As to conditions: streptavidin binding, higher = more signal.
Assay [7] in a line: small-molecule binders of probe aInhba, primary screen, biochemical, small-molecule microarray, 635/667 nm fluorescence (AID 1148).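 Note: score merges 667nm spot fluorescence with signal-to-noise for antibody binding to printed compounds.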 Particulars: higher = more signal.
In assay [8] the target is Torsin-1A (Homo sapiens) (UniProt O14656). Description: torsin A binders from cell lysate, primary screen, small-molecule microarray, wild-type, 635/667 nm (AID 1149). Particulars: COS7 hTOR1A-WT lysate, 635 nm fluorescence, higher = more signal.
For assay [9] the target is unchanged. The assay is described as follows: small-molecule binders of mutant TOR1A in lysate, primary screen, cell lysate, small-molecule microarray, COS7 lysate, 635/667 nm fluorescence (AID 1150).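 Note: score pools 667 nm emission and signal to noise measuring lysate protein binding.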 As to conditions: COS7 hTOR1A mutant lysate, 635 nm fluorescence, higher = more signal.
The test system of assay [10] is Sonic hedgehog protein (Shh). The assay is described as follows: small-molecule binders of Shh protein, primary screen, biochemical, small-molecule microarray, 635/667 nm fluorescence (AID 1151).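 Note: Shh protein binding to compounds spotted on small-molecule microarray slides; score combines spot fluorescence intensity with signal-to-noise across triplicate slides.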 Particulars: small-molecule microarray binding, 635 nm fluorescence; higher = more signal.

The source made the active and inactive calls. Unless noted, the rule behind the calls is not given here.

Streptavidin (Streptomyces avidinii), sequence (P22629 whole entry, looked up): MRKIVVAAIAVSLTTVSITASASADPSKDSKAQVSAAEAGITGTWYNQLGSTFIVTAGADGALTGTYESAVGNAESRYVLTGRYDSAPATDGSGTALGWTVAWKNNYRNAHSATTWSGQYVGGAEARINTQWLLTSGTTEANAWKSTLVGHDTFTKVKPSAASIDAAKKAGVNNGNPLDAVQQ
Torsin-1A (Homo sapiens), sequence (O14656 whole entry, looked up): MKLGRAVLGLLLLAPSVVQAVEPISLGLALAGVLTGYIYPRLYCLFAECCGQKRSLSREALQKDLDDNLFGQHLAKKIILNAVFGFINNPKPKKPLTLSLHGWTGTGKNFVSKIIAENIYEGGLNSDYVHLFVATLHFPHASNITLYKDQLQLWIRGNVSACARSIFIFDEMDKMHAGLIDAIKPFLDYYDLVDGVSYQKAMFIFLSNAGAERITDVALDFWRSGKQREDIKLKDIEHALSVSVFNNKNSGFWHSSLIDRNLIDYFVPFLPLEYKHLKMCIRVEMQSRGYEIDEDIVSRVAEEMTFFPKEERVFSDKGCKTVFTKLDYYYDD

As to `O=C1[C@H]2C=C(I)[C@H](C[C@@H]2c2ccccc2)[C@@]12CO2`, the composite z-score in assay [1] was -0.303; in assay [6] it was -0.144; in [7], -0.0762; with Torsin-1A (Homo sapiens) [8], -0.114; in the assay with Torsin-1A (Homo sapiens) [9] it was -0.153; in assay [10] it was 0.147. Moreover, the z-score in [2] is -0.496 (inactive); in [3], 0.686 (inactive); in assay [4], 0.849 (inactive); in [5], 1.31 (inactive).
For the molecule `Cc1ccc(F)cc1S(=O)(=O)N[C@H]1CCN(Cc2ccc(OC(C)C)cc2)C1`, the composite z-score is -0.223 in assay [1]; -0.48 in assay [6]; -0.0963 in [7]; 0.149 in the assay with Torsin-1A (Homo sapiens) [8]; -0.0115 with Torsin-1A (Homo sapiens) [9]; 1.75 in [10]. Also, the z-score in assay [2] is -3.11 (inactive); in [3] it was 0.434 (inactive); in assay [4], 1.4 (inactive); in assay [5], -0.592 (inactive).
For `O=C(NCc1ccc(F)cc1)[C@H]1C[C@H]2C(=O)N3CCC[C@H]3C(=O)N2[C@H]1c1ccc(O)cc1`, the composite z-score in [1] was -0.216; in assay [6], -1.32; in assay [7], -0.443; in the assay with Torsin-1A (Homo sapiens) [8], 0.264; with Torsin-1A (Homo sapiens) [9], 0.202; in assay [10], 0.546. Moreover, the z-score was -2.87 (inactive) in assay [2], 0.893 (inactive) in assay [3], 1.24 (inactive) in assay [4] and -0.677 (inactive) in assay [5].
As to `COC(=O)C[C@H]1O[C@@]2(C[C@@H]1[Si](C)(C)C)C(=O)N(C)c1ccccc12`, the composite z-score in assay [1] is 0.0074; in assay [6], 0.327; in assay [7] it was -0.0468; with Torsin-1A (Homo sapiens) [8], 0.185; in the assay with Torsin-1A (Homo sapiens) [9] it was 0.117; in assay [10], 1.44. In addition, the z-score in [2] is -1.43 (inactive); in [3] it was -0.355 (inactive); in assay [4], 2.3 (inactive); in assay [5] it was -0.923 (inactive).
With `C[N+](C)(C)CCCC[C@@H]1NC(=O)[C@H]2C[C@@H](C(=O)NCCCCCNC(=O)CS)[C@@H](c3cccc(OCCO)c3)N2C1=O`, the composite z-score is 0.0448 in [1]; 0.474 in [6]; -0.176 in assay [7]; 0.116 in the assay with Torsin-1A (Homo sapiens) [8]; 0.653 in the assay with Torsin-1A (Homo sapiens) [9]; 0.602 in [10]. The z-score in assay [2] was -0.907 (inactive); in [3] it was 0.236 (inactive); in [4] it was 0.13 (inactive); in assay [5], 0.487 (inactive).
`O=C1C[C@@](C(=O)O)(c2ccc([N+](=O)[O-])cc2)[C@@H](c2ccc(CO)cc2)N1C1CCCCC1`: the composite z-score is 0.239 in [1]; 0.856 in assay [6]; -0.0645 in [7]; 0.298 with Torsin-1A (Homo sapiens) [8]; 0.371 with Torsin-1A (Homo sapiens) [9]; 0.478 in [10]. For the same molecule, the z-score was -3.27 (inactive) in assay [2], 0.381 (inactive) in assay [3], -0.179 (inactive) in assay [4] and -0.337 (inactive) in [5].

(Values after PubChem BioAssay.)
